Tau fluor counter: counter-screen for tau fibril formation inhibitors. hit rate 0.93% among 280,000. Potency, µM (series often up to 57.7 µM), without a hit: top-dose activity change, negative = decrease. tau K18 P301L Alexa594 fluorescence, heparin fibrillization. AID 1463; note: nearly all actives have a fitted effect of over 55% in size
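Human K18 P301L tau (15 uM unlabeled plus 0.24 uM Alexa 594-labeled, final) in 100 mM sodium acetate pH 7 was mixed with compound and 20 uM heparin and incubated 6 hr at 37 C.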
HPGD block: inhibitors of human 15-hydroxyprostaglandin dehydrogenase (HPGD) | P15428 | hit rate 4.3% among 150,000 | Potency, µM, for the others: top-dose activity change, negative = inhibition, usual class: inhibitors | purified HPGD, NADH fluorescence kinetic, PGE2 substrate | AID 894; active = well fitted inhibition curve with a large enough effect, not every such curve was filed as active; inconclusive = small, poorly fitted or top-dose-only effect, or another doubt; inactive = no such curve, though single readings can be large or run the other way
Target sequence (P15428 whole entry, looked up): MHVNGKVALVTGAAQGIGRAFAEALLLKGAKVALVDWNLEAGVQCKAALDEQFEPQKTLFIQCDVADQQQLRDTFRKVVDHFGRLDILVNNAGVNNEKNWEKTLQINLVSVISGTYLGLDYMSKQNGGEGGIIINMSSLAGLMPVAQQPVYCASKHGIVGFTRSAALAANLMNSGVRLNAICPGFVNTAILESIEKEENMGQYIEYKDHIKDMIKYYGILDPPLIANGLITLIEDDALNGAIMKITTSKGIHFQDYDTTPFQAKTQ
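NADH formation kinetics: reaction with 30 uM PGE2 and 1 mM NAD+ (final), 20 nM enzyme, Tris-HCl pH 8 with Tween 20, after 15 min compound preincubation at room temperature. Fluorescence change, last versus first of five reads.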
Tau ThT inhib: tau fibrillization inhibition (ThT binding) | hit rate 2.1% among 270,000 | P10636 | Potency, µM (doses to about 57.4 µM), for inactives: top-dose activity, negative = inhibition, usual class: inhibitors | recombinant tau K18 P301L (four-repeat tau fragment), heparin-induced fibrillization, ThT fluorescence | AID 1460; note: nearly all actives have a fitted effect of over 55% in size
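In this qHTS, human K18 P301L tau is incubated with compound and heparin for 6 hr at 37 C, and Thioflavin T fluorescence then reports fibril load.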
KDM4E inh: blocks human JMJD2E demethylase activity | Potency, µM (top dose mostly 57.1 µM), inactives show at the top dose activity change, negative = inhibition, most hits filed as inhibitors | hit rate 1.6% among 230,000 | AID 2147 | JMJD2E catalytic domain, FDH-coupled NADH fluorescence (FDH is formaldehyde dehydrogenase);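 note: 0% = wells with enzyme and -100% = buffer wells without enzyme; nearly all actives have a fitted effect of over 50% in size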
Target sequence (B2RXH2 1-337 limits assumed): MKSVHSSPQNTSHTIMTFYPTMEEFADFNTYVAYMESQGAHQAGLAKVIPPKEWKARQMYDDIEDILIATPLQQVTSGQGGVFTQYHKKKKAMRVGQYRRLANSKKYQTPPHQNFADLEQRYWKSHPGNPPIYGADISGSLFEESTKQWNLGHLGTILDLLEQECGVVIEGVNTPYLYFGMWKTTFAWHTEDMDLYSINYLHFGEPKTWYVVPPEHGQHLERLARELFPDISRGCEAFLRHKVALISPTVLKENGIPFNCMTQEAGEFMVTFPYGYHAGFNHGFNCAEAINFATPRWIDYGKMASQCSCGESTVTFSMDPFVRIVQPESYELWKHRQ
Tau FP inhib: inhibitors of human tau fibril formation; hit rate 0.39% among 280,000; P10636; Potency, µM (titrated, usually from 57.7 µM), without a hit: top-dose activity, negative = inhibition, usual class: inhibitors; K18 P301L tau heparin fibrillization, Alexa594 FP, 6 h; note: nearly all actives have a fitted effect of over 55% in size
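K18 P301L tau (15 uM unlabeled/0.24 uM Alexa 594-labeled, final) + compound + heparin 20 uM final; 100 mM NaOAc pH 7; 6 hr 37 C; ThT 30 uM final added, 1 hr RT; FP ex 555/em 632 nm.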
ALDH1A1 block: inhibitors of human aldehyde dehydrogenase 1A1 | P00352 | Purified ALDH1A1, NADH fluorescence, propionaldehyde substrate | Potency, µM (doses to about 75.3 µM), for the others: at the highest dose activity, negative = inhibition, most hits filed as inhibitors | hit rate 7.3% among 220,000; active = well fitted inhibition curve with a large enough effect, not every such curve was filed as active; inconclusive = small, poorly fitted or top-dose-only effect, or another doubt; inactive = no such curve, though single readings can be large or run the other way;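 note: plate controls were no enzyme wells and a reference inhibitor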
Active calls of the source: *; ? = inconclusive; / = not tested or not shown; [ ] = another dose, or the depositor's remark. A selection: hits, their analogues and other compounds. The true share with any hit is near 9.9%. Unless noted, calls come from the whole dose curve; as a rule, active = well fitted curve in the direction sought with a large enough effect; inconclusive = small, poorly fitted or top-dose-only effect, or another doubt; inactive = no such curve, though single readings can be large; an effect the other way counts as inactive or inconclusive. Unless noted, % is set by controls: 0 for no effect and ±100 for the full control effect; potency is the fitted concentration of half-maximal effect.

SMILES | Tau fluor counter | HPGD block | Tau ThT inhib | KDM4E inh | Tau FP inhib | ALDH1A1 block
CCC(C)c1ccc(OCC(=O)Nc2cccc3ccc(C)nc23)cc1 (centres undefined) | -17% | / | -6% | / | 3% | /
O=C(O)CSc1cc(C(=O)c2cc(F)ccc2O)cn2c(=O)c3c(-c4ccccc4)csc3nc12 | -25% | / | 28µM* | 5% | -13% | 7.9µM*
O=C(c1ccc(-n2c(SCc3cc(F)ccc3F)nc3ccccc3c2=O)cc1)N1CCOCC1 | 7% | -12% | 1% | 5% | -7% | 35µM*
O=C(CNc1ccc2c(c1)OCO2)N/N=C\c1cn(Cc2ccc(F)cc2)c2ccccc12 | ? | -18% | ? | 1% | 11% | 2µM*
COCCNC(=O)CCCCCn1c(=S)[nH]c2ccccc2c1=O | 3% | 13µM* | -3% | -3% | 6% | 3%
Cc1ccc(S(=O)(=O)N2CCN(C(=O)CSc3nc(N)cc(=O)[nH]3)CC2)c(C)c1 | 11% | / | 1% | 3% | 5% | -2%
Fc1ccc(-c2cnn3c(-c4cccs4)ccnc23)cc1 | -14% | / | 1.4µM* | -2% | -15% | 3%
O=C(Nc1ccc(N2CCOCC2)cc1)c1ccncc1 | -8% | -8% | ? | 4% | 2% | 9%
Nc1ccc(O)c2c1C(=O)c1ccccc1C2=O | -2% | 13µM* | 1% | -1% | 5% | -4%
CC(C)CN=Cc1c(O)c([N+](=O)[O-])cc2oc3c(c12)CCCC3 | ? | -15% | 4.5µM* | 13µM* | ? | 28µM*
O=C(CN1CCCN(Cc2ccccc2Cl)S1(=O)=O)NCc1ccccc1 | -1% | / | 13% | / | 4% | /
Cc1ccc2nc(NC(=O)CSc3nc4c(c(=O)n3C)SC(C)C4)sc2c1 (centres undefined) | -9% | ? | -18% | 6% | 8% | 14µM*
Cn1c(CNC(=O)c2ccccc2F)nnc1SCc1ccc(Cl)cc1 | -2% | / | -3% | -8% | -1% | -8%
CN(C)c1nc(SCCOC(=O)COc2ccc(Cl)cc2Cl)nc(N(C)C)n1 | -22% | 16µM* | -25% | 5% | -3% | 5%
C=CCNc1sc(C(=O)c2ccccc2)c(N)c1-c1nc2ccccc2s1 | -4% | / | -7% | -2% | -7% | 2%
Cc1cc(NC(=O)CSc2nnc(C3COc4ccccc4O3)n2C)no1 (centres undefined) | -5% | / | -5% | 1% | -4% | -5%
Cc1nn(C)cc1/C=N/O | 5% | -3% | 0% | 7% | 2% | 5%
CCS(=O)(=O)c1nc(S(=O)(=O)c2ccc(Cl)cc2)c(N2CCc3ccccc3C2)s1 | -13% | -8% | -6% | -6% | -2% | 1.4µM*
COc1ccc(C(=O)CCNc2cccc(Cl)c2)cc1 | -25% | 0% | -15% | -5% | 3% | 3.2µM*
COCCNCc1nc2sc(C)c(-c3ccccc3)c2c(=O)[nH]1 | -7% | / | -12% | 0% | -1% | /
CC1(C)COC(c2ccc(F)c([N+](=O)[O-])c2)=N1 | -21% | -9% | ? | -1% | -7% | 2%
Cc1ccc2c(=O)cc(C(=O)Nc3c(C(=O)Nc4cccc(Cl)c4)oc4ccccc34)oc2c1 | -5% | / | 5% | / | -6% | /
CCN(CC)CCCNc1oc(-c2ccc(OC)c(OC)c2)nc1C#N | -6% | ? | 0% | 2.2µM* | 3% | ?
Cc1cc(/C=N/NC(=O)c2cccc([N+](=O)[O-])c2)c(C)n1-c1ccccc1 | ? | -9% | ? | -18% | ? | ?
COC(=O)c1sccc1NS(=O)(=O)c1ccc(OC)cc1 | -3% | 20µM* | -1% | -3% | 11% | -3%
SMILES | Tau fluor counter | HPGD block | Tau ThT inhib | KDM4E inh | Tau FP inhib | ALDH1A1 block
O=C(Cc1ccc(Cl)cc1)c1c(O)cc(O)cc1O | 16µM*[quencher] | ? | ? | -9% | -13% | 3%
O=C(CN1CCC(NC(=O)c2ccco2)CC1)Nc1cccc2ccccc12 | 1% | -7% | -1% | 8% | -2% | 12%
Clc1ccc(OCc2nn3c(-c4ccco4)nnc3s2)c(Cl)c1 | -14% | 3.2µM* | -15% | 4% | -6% | -9%
COc1ccccc1-n1c(C)cc(/C=C2/C(=N)N3C(=NC2=O)SN=C3S(C)(=O)=O)c1C | -2% | / | -8% | ? | 4% | ?
Cc1sc(-c2cc3ccccc3oc2=O)nc1-c1ccc(Cl)cc1 | -18% | / | 0% | / | -4% | /
CCOc1ccc(S(=O)(=O)NCCSCc2ccco2)cc1 | -15% | -22% | -20% | -1% | 3% | 2.8µM*
Cc1ccccc1CNC1CCCCC1 | 6% | 3% | 8% | 14% | 6% | 6%
COC(=O)c1ccc(OC)c(Cn2c(=O)n(-c3cccc(Cl)c3)c(=O)c3c2c2cc(C)ccc2n3C)c1 | -5% | / | 3% | / | ? | /
COc1ccc(CN=C2NN=C(c3ccccc3)CS2)cc1 | -23% | / | ? | ? | -2% | 4.5µM*
CSc1cccc(-n2c(C)cc(C(N)=O)c2C)c1 | 4% | 4.5µM* | -9% | -6% | -3% | 6%
N#C/C(=C\C=C\c1ccccc1[N+](=O)[O-])C(=O)NC1CCCCC1 | -24% | / | ? | -7% | 0% | 25µM*
COc1ccc(NC(=O)CC2CCCC2)cc1S(=O)(=O)N1CCCCC1 | -5% | -2% | 0% | -5% | -6% | 4%
Nc1ccc2c(c1)OC1(CCCC1)O2 | ? | / | 13µM* | -16% | -17% | -8%
CCOc1ccc(-c2cc(NC(=O)Nc3ccc(Cl)cc3)c(C(=O)OC)s2)cc1 | -28% | / | -2% | / | ? | /
Cc1ccc(Nc2nc(-c3sc(NC(=O)c4cccc(Cl)c4)nc3C)cs2)cc1 | ? | -21% | ? | -6% | ? | 16µM*
Fc1ccc2nc(Nc3nc4cc5c(cc4s3)OCCO5)sc2c1 | 14µM*[quencher] | ? | 10µM* | 14% | -6% | ?
N#Cc1cc2c(=O)n3ccccc3nc2n(-c2ccccc2Cl)c1=O | -4% | / | -8% | ? | -8% | ?
NS(=O)(=O)c1ccc(CCNC(=S)NC2CCCCC2)cc1 | -10% | / | 0% | 5% | -6% | /
CCCCC/C=C\C/C=C\C/C=C\C/C=C\CCCCCC(=O)NCCc1ccc(O)c(O)c1 | -22% | -20% | -17% | -2% | 17% | -4%
CCOC(=O)c1c(C)c(-c2ccccc2)n(CC(=O)Nc2ccc(OCC)cc2)c1C | -17% | / | -9% | / | -4% | /
COC(=O)c1oc2ccc(OC)cc2c1N | -10% | ? | -15% | ? | 6% | ?
CCOC(=O)c1c(NC(=O)Cn2cnc3scc(-c4ccc(C)cc4)c3c2=O)sc(C)c1C | -18% | -29% | -8% | 1% | ? | 14µM*
COc1cc(/C=N/NC(=O)Cc2c[nH]c3ccccc23)cc(OC)c1OC | -14% | / | -15% | -30% | 9% | 9%
CCC(C)[C@H](Nc1nc(-c2ccccc2)nc2c1oc1ccccc12)C(=O)O (some centres undefined) | -1% | -6% | 7% | 7% | 1% | 0.79µM*
Cc1noc2c1C(c1ccc(N(C)C)cc1)C1=C(CC(C)(C)CC1=O)N2 (centres undefined) | -26% | -17% | ? | ? | ? | 22µM*
